In the supplement of paper PMC11732987, “Enantioselective OTUD7B fragment discovery through chemoproteomics screening and high-throughput optimisation” (Communications Chemistry, 2025):

Key:
Experiment in all cases: log2 ratio of Biotin-Ahx-Ub-VS probe labelling (fragment/DMSO); higher = less target engagement (more negative = stronger competition), active = hit call of the paper (q ≤ 0.05, log2 ratio ≤ -1)
Conditions in all cases: compound concentration: 200 uM; treatment time: 3 h
USP34 = USP34 (UniProt Q70CQ2)
Sequence of USP34 (Q70CQ2 whole entry, the tested form may be a part): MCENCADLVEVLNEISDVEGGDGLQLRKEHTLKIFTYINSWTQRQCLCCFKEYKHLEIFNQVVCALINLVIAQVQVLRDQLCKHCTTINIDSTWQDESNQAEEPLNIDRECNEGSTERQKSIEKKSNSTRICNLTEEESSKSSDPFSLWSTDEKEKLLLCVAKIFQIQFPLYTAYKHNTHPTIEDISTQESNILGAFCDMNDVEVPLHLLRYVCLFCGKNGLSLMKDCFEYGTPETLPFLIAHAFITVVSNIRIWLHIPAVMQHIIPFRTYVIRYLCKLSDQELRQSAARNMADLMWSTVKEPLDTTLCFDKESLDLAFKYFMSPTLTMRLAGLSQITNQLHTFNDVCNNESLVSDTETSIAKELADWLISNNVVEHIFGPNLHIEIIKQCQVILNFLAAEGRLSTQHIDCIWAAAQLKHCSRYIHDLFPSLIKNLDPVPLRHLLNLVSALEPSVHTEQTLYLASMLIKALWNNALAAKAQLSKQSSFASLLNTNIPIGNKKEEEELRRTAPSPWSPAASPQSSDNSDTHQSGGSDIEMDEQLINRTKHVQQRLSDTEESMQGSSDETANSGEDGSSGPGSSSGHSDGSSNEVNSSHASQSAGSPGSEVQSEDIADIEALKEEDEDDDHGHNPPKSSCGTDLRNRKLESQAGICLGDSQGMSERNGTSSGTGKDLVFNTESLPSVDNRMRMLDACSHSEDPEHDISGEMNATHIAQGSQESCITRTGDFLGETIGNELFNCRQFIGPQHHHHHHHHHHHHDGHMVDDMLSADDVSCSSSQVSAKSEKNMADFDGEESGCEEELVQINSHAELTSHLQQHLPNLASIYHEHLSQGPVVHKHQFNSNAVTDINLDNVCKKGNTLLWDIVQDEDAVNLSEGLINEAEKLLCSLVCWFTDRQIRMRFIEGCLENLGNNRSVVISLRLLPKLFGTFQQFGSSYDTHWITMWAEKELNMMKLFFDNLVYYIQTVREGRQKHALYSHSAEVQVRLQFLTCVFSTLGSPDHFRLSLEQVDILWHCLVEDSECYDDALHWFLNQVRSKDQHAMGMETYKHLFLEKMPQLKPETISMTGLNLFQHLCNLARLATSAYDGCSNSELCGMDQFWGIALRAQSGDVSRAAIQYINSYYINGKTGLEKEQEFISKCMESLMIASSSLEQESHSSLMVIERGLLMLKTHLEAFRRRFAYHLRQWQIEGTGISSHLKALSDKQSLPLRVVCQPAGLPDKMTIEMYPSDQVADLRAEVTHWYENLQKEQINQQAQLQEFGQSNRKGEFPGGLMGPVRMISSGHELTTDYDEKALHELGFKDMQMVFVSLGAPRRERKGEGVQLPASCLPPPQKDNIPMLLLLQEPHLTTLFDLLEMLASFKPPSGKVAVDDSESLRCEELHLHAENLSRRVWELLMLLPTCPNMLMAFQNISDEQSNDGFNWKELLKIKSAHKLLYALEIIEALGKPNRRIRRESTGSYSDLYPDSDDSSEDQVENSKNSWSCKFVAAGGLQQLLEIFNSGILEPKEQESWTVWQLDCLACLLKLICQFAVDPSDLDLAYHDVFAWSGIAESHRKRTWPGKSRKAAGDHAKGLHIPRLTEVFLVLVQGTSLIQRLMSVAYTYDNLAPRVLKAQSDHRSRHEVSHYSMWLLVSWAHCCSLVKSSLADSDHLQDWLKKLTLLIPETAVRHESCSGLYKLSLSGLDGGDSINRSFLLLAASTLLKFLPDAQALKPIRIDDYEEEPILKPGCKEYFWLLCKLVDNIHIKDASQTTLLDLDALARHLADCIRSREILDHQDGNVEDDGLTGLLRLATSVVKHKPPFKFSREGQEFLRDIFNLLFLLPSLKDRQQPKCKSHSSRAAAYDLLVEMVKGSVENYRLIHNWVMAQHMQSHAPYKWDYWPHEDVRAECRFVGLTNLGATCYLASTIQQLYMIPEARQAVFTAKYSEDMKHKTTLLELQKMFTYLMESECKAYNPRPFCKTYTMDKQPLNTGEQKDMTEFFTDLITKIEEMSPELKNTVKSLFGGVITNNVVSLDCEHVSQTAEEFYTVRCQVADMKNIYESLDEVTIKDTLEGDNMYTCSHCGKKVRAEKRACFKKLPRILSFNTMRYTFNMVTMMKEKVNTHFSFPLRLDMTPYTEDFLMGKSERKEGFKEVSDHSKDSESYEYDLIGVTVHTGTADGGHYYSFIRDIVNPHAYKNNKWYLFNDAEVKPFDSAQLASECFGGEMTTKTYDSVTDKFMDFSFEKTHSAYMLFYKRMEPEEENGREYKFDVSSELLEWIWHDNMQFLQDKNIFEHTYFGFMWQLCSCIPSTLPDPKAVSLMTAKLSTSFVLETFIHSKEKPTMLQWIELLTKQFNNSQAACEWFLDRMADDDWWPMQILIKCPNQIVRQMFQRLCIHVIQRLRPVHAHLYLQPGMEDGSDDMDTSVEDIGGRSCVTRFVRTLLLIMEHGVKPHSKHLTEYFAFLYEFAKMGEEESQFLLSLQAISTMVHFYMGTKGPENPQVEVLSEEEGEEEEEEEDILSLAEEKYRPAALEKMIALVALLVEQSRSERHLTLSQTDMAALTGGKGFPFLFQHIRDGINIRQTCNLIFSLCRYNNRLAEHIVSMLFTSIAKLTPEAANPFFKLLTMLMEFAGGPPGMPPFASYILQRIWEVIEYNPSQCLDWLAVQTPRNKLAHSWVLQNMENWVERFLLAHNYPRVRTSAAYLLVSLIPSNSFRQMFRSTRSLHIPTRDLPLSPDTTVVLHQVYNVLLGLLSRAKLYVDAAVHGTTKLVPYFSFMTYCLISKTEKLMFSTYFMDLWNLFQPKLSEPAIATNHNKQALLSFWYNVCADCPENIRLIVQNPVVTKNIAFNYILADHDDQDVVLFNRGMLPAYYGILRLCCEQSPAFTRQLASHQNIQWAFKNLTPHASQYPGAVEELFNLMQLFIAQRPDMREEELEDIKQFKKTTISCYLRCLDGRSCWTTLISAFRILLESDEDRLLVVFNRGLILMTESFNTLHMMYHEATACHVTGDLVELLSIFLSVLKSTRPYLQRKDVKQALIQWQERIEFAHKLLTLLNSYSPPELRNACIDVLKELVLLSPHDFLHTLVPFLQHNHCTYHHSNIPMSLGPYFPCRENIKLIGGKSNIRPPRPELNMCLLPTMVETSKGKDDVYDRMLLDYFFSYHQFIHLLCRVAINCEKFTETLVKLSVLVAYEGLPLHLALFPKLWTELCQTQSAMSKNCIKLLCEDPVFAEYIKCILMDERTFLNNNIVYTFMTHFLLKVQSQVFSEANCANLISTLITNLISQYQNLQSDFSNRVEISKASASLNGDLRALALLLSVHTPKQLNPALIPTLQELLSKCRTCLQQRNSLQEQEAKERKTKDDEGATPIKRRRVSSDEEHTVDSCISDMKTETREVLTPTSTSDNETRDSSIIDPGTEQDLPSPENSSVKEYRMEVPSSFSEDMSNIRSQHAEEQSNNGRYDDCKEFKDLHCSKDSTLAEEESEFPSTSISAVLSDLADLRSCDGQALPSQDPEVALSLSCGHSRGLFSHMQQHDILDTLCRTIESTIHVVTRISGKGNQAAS
Procedure, shortened: (§1)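 Labelling with Biotin-Ahx-Ub-VS (0.5 µM final, 1 h) followed a 3 h triplicate treatment of HEK293T lysate (495 µg per sample, Tris/CHAPS/IGEPAL buffer with protease inhibitors) with fragment at 200 µM or vehicle. Labelled DUBs were NeutrAvidin-enriched, digested with LysC and trypsin, and run by diaPASEF LC-MS/MS. The values, average log2 fragment/vehicle ratios by unpaired t-test, come from global-median-normalised Spectronaut label-free quantities. Proteins with ≥2 unique peptides were used.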

USP36 = biological target: T1, USP36 (UniProt Q9P275)
T1 sequence (whole entry): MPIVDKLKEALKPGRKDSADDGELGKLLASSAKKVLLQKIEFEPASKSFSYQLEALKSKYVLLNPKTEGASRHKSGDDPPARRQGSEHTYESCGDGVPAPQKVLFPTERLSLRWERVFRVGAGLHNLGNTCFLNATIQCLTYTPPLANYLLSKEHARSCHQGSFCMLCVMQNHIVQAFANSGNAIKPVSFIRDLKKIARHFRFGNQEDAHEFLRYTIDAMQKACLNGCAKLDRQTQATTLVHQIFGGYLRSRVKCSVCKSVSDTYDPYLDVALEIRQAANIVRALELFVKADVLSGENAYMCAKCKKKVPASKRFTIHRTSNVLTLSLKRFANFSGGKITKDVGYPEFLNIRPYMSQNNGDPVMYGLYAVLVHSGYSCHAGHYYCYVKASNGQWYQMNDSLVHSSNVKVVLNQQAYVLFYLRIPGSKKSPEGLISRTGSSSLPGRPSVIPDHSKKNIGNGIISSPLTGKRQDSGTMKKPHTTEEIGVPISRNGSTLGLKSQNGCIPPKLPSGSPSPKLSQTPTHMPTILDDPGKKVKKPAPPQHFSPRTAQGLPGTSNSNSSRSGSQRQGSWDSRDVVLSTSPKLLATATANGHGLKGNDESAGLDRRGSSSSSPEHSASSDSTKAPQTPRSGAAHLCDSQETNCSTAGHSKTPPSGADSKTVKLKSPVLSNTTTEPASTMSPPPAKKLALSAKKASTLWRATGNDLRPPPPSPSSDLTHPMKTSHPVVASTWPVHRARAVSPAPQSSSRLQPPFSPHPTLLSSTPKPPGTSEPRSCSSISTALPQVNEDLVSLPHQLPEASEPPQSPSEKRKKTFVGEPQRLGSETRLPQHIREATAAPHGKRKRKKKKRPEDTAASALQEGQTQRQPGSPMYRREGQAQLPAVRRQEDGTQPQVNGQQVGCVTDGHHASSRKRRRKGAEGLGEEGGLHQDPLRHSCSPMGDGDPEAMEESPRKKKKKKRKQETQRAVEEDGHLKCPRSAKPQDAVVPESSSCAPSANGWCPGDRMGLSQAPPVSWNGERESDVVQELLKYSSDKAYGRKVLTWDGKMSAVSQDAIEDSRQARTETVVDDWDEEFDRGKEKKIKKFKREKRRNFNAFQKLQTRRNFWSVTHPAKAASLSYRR
Procedure, shortened: as §1

USP38 = biological target: T2, USP38 (UniProt Q8NB14)
T2 sequence (whole entry): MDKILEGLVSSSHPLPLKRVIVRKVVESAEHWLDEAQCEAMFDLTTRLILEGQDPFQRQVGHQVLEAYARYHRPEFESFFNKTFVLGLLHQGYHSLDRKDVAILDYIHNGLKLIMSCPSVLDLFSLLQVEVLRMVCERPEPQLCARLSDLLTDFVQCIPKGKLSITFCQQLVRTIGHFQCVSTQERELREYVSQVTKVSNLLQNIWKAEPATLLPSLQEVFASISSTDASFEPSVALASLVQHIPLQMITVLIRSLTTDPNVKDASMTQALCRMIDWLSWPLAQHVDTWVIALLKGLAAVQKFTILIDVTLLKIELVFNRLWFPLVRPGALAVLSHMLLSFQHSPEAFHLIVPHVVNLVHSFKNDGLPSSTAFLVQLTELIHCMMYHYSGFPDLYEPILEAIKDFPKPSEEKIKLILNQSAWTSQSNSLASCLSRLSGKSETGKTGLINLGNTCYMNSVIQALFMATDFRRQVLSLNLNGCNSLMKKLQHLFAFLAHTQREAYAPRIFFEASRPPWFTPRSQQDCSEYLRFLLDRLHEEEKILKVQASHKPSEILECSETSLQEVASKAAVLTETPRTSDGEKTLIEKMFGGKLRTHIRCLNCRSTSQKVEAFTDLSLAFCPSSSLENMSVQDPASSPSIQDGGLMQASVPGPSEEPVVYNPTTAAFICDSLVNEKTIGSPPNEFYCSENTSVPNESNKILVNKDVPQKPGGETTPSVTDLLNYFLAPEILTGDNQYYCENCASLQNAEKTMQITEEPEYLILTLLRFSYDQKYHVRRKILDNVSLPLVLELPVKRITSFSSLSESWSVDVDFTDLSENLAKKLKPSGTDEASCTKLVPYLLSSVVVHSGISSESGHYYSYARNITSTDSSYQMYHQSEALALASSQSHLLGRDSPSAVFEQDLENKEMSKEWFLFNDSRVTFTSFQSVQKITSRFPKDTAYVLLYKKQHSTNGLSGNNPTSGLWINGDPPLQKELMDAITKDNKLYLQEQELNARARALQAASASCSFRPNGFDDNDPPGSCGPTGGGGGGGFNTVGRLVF
Procedure, shortened: as §1

USP39 = biological target: T3, USP39 (UniProt Q53GS9)
T3 sequence (whole entry): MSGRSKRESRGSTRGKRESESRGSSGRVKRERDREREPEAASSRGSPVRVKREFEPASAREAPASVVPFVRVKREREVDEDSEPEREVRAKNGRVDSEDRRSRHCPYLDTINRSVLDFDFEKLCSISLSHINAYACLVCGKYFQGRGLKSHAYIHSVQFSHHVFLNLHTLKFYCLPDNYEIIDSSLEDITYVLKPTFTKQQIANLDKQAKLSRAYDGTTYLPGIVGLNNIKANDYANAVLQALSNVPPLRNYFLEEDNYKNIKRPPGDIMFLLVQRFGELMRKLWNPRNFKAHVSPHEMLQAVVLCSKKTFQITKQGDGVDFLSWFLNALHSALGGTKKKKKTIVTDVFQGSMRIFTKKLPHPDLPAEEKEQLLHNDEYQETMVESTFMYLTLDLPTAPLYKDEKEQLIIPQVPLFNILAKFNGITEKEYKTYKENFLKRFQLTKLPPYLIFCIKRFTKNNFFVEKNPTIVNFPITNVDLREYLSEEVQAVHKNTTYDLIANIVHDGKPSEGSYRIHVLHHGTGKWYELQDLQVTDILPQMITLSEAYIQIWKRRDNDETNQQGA
Procedure, shortened: as §1

USP4 = biological target: T4, USP4 (UniProt Q13107)
T4 sequence (whole entry): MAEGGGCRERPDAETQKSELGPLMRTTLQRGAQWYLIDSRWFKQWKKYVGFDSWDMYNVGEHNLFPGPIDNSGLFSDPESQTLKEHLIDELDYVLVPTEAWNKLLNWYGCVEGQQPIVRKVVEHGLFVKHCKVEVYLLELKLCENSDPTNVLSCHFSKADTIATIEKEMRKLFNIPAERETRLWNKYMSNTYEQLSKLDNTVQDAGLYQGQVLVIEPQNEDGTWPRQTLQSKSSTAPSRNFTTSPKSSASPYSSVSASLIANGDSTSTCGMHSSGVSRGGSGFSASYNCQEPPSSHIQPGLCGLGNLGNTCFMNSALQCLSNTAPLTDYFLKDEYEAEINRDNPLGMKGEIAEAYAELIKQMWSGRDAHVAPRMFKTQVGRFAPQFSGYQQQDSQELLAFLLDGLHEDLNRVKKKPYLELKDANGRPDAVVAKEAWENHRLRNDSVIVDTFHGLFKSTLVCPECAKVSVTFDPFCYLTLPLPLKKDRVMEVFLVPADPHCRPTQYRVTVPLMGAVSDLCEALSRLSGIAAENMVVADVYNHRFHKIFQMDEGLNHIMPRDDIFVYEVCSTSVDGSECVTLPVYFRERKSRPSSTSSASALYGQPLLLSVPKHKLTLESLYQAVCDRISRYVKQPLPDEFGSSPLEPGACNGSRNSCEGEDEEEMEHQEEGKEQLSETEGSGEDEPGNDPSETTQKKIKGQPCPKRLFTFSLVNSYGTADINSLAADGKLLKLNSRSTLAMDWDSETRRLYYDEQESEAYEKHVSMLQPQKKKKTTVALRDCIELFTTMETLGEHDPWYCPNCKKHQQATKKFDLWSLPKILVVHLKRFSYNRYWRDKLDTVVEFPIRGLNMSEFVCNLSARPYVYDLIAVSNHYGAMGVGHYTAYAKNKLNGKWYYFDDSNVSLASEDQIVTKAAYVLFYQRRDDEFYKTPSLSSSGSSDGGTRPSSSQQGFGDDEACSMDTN
Procedure, shortened: as §1

Measured: log2 ratio of Biotin-Ahx-Ub-VS probe labelling

O=C(CCl)Nc1cccc(C(=O)N2CCSCC2)c1
inactive: USP34 -0.185 | USP36 0.0297 | USP38 -0.0941 | USP39 0.29 | USP4 -0.272
